Reference: PMC9911399, “Two distinct binding modes provide the RNA-binding protein RbFox with extraordinary sequence specificity”
Numbering of substitutions follows the chain as printed; changes in the protein carry UniProt numbers. The full ranking holds about 16,000 sequences; the median of “ka relative to ugcaugu” is about 0.0091, and the highest 2% start at about 0.032. The full list was thinned out, with the highest values kept by preference.

B1: ACAGCUC (DNA:RNA)
RNA: GGGAGACCGGAAUUCAGAUUGUCCACAGCUCUUAAAUCCCGUCGUAGCCACCA
DNA 1: CAATCTGAATTCCGGTCTCCC
DNA 2: TGGTGGCTACGACGGGATT
B2: CUAUCUG (DNA:RNA)
RNA: B1 RNA with A25C, C26U, G28U, C31G
DNA 1: CAATCTGAATTCCGGTCTCCC
DNA 2: TGGTGGCTACGACGGGATT
B3: UAAGCGA (DNA:RNA)
RNA: B1 RNA with A25U, C26A, U30G, C31A
DNA 1: CAATCTGAATTCCGGTCTCCC
DNA 2: TGGTGGCTACGACGGGATT
B4: GGUCAGA (DNA:RNA)
RNA: GGGAGACCGGAAUUCAGAUUGUCCGGUCAGAUUAAAUCCCGUCGUAGCCACCA
DNA 1: CAATCTGAATTCCGGTCTCCC
DNA 2: TGGTGGCTACGACGGGATT
B5: CAUUUGG (DNA:RNA)
RNA: B4 RNA with G25C, G26A, C28U, A29U, A31G
DNA 1: CAATCTGAATTCCGGTCTCCC
DNA 2: TGGTGGCTACGACGGGATT
B6: GACUAUC (DNA:RNA)
RNA: B1 RNA with A25G, C26A, A27C, G28U, C29A
DNA 1: CAATCTGAATTCCGGTCTCCC
DNA 2: TGGTGGCTACGACGGGATT
B7: AAAGUAC (DNA:RNA)
RNA: B1 RNA with C26A, C29U, U30A
DNA 1: CAATCTGAATTCCGGTCTCCC
DNA 2: TGGTGGCTACGACGGGATT
B8: AAAACUA (DNA:RNA)
RNA: B1 RNA with C26A, G28A, C31A
DNA 1: CAATCTGAATTCCGGTCTCCC
DNA 2: TGGTGGCTACGACGGGATT
B9: GAUCUCU (DNA:RNA)
RNA: B4 RNA with G26A, A29U, G30C, A31U
DNA 1: CAATCTGAATTCCGGTCTCCC
DNA 2: TGGTGGCTACGACGGGATT
B10: UUAAGUU (DNA:RNA)
RNA: B1 RNA with A25U, C26U, G28A, C29G, C31U
DNA 1: CAATCTGAATTCCGGTCTCCC
DNA 2: TGGTGGCTACGACGGGATT
B11: UUCGUGC (DNA:RNA)
RNA: B1 RNA with A25U, C26U, A27C, C29U, U30G
DNA 1: CAATCTGAATTCCGGTCTCCC
DNA 2: TGGTGGCTACGACGGGATT
B12: CGCGUGC (DNA:RNA)
RNA: B1 RNA with A25C, C26G, A27C, C29U, U30G
DNA 1: CAATCTGAATTCCGGTCTCCC
DNA 2: TGGTGGCTACGACGGGATT
B13: UGCGUGC (DNA:RNA)
RNA: B1 RNA with A25U, C26G, A27C, C29U, U30G
DNA 1: CAATCTGAATTCCGGTCTCCC
DNA 2: TGGTGGCTACGACGGGATT
B14: UGCGUCC (DNA:RNA)
RNA: B1 RNA with A25U, C26G, A27C, C29U, U30C
DNA 1: CAATCTGAATTCCGGTCTCCC
DNA 2: TGGTGGCTACGACGGGATT
B15: UCCUGCG (DNA:RNA)
RNA: B1 RNA with A25U, A27C, G28U, C29G, U30C, C31G
DNA 1: CAATCTGAATTCCGGTCTCCC
DNA 2: TGGTGGCTACGACGGGATT
B16: UGCUGCG (DNA:RNA)
RNA: B4 RNA with G25U, U27C, C28U, A29G, G30C, A31G
DNA 1: CAATCTGAATTCCGGTCTCCC
DNA 2: TGGTGGCTACGACGGGATT
B17: UGCGCGU (DNA:RNA)
RNA: B1 RNA with A25U, C26G, A27C, U30G, C31U
DNA 1: CAATCTGAATTCCGGTCTCCC
DNA 2: TGGTGGCTACGACGGGATT
B18: UGUGUCC (DNA:RNA)
RNA: B1 RNA with A25U, C26G, A27U, C29U, U30C
DNA 1: CAATCTGAATTCCGGTCTCCC
DNA 2: TGGTGGCTACGACGGGATT
B19: UGCGUCG (DNA:RNA)
RNA: B1 RNA with A25U, C26G, A27C, C29U, U30C, C31G
DNA 1: CAATCTGAATTCCGGTCTCCC
DNA 2: TGGTGGCTACGACGGGATT
B20: UGCGUUU (DNA:RNA)
RNA: B1 RNA with A25U, C26G, A27C, C29U, C31U
DNA 1: CAATCTGAATTCCGGTCTCCC
DNA 2: TGGTGGCTACGACGGGATT
B21: CUGCGUG (DNA:RNA)
RNA: B1 RNA with A25C, C26U, A27G, G28C, C29G, C31G
DNA 1: CAATCTGAATTCCGGTCTCCC
DNA 2: TGGTGGCTACGACGGGATT
B22: UGCGUGU (DNA:RNA)
RNA: B4 RNA with G25U, U27C, C28G, A29U, A31U
DNA 1: CAATCTGAATTCCGGTCTCCC
DNA 2: TGGTGGCTACGACGGGATT
B23: CCGCACU (DNA:RNA)
RNA: B4 RNA with G25C, G26C, U27G, G30C, A31U
DNA 1: CAATCTGAATTCCGGTCTCCC
DNA 2: TGGTGGCTACGACGGGATT
B24: CGCCCCU (DNA:RNA)
RNA: B4 RNA with G25C, U27C, A29C, G30C, A31U
DNA 1: CAATCTGAATTCCGGTCTCCC
DNA 2: TGGTGGCTACGACGGGATT
B25: UUCUAAG (DNA:RNA)
RNA: B4 RNA with G25U, G26U, U27C, C28U, G30A, A31G
DNA 1: CAATCTGAATTCCGGTCTCCC
DNA 2: TGGTGGCTACGACGGGATT
B26: GGUGUGG (DNA:RNA)
RNA: B4 RNA with C28G, A29U, A31G
DNA 1: CAATCTGAATTCCGGTCTCCC
DNA 2: TGGTGGCTACGACGGGATT
B27: AUUAACU (DNA:RNA)
RNA: B4 RNA with G25A, G26U, C28A, G30C, A31U
DNA 1: CAATCTGAATTCCGGTCTCCC
DNA 2: TGGTGGCTACGACGGGATT
B28: GUUCCAG (DNA:RNA)
RNA: B4 RNA with G26U, A29C, G30A, A31G
DNA 1: CAATCTGAATTCCGGTCTCCC
DNA 2: TGGTGGCTACGACGGGATT
B29: UAUCCAA (DNA:RNA)
RNA: B4 RNA with G25U, G26A, A29C, G30A
DNA 1: CAATCTGAATTCCGGTCTCCC
DNA 2: TGGTGGCTACGACGGGATT
B30: CCACCGU (DNA:RNA)
RNA: B1 RNA with A25C, G28C, U30G, C31U
DNA 1: CAATCTGAATTCCGGTCTCCC
DNA 2: TGGTGGCTACGACGGGATT
B31: GUAAUAU (DNA:RNA)
RNA: B1 RNA with A25G, C26U, G28A, C29U, U30A, C31U
DNA 1: CAATCTGAATTCCGGTCTCCC
DNA 2: TGGTGGCTACGACGGGATT

target: T1, RBFOX1 RRM (Homo sapiens, UniProt Q9NWB1 109-208); assay: EMSA; HiTS-Eq, 1 nM pool, 10 min; buffer printed only for the single-RNA assays: 10 mM Tris pH 7.5, 150 mM NaCl, 3.4 mM EDTA, 0.001% NP-40, 30 C; conditions: tags: His6 N-terminal (pET28a); label: 5' 32P
T1 sequence: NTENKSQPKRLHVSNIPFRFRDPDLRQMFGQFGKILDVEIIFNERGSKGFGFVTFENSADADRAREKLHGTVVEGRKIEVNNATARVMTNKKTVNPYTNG
Procedure, shortened: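 Purified RbFox RRM, wild type or mutant, was incubated for 10 min in 50 µL with 1 nM of a 5′-radiolabelled RNA pool carrying 7 randomized nucleotides, whose flanks were annealed to DNA oligonucleotides, over a series of increasing protein concentrations. Unbound RNA was resolved on 8% native PAGE, cut out, reverse-transcribed, barcoded by PCR and sequenced on an Illumina HiSeq 2500. Relative association constants were derived from changes in read counts for each RNA species versus the control reaction and normalised to the cognate motif.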

Binder	binding signal
B1	0.00303 KA relative to UGCAUGU
B2	0.00983 KA relative to UGCAUGU
B3	0.0108 KA relative to UGCAUGU
B4	0.00171 KA relative to UGCAUGU
B5	0.014 KA relative to UGCAUGU
B6	0.00429 KA relative to UGCAUGU
B7	0.00371 KA relative to UGCAUGU
B8	0.00178 KA relative to UGCAUGU
B9	0.0194 KA relative to UGCAUGU
B10	0.0109 KA relative to UGCAUGU
B11	0.0243 KA relative to UGCAUGU
B12	0.0241 KA relative to UGCAUGU
B13	0.0465 KA relative to UGCAUGU
B14	0.0132 KA relative to UGCAUGU
B15	0.0166 KA relative to UGCAUGU
B16	0.0333 KA relative to UGCAUGU

Binder	binding signal
B17	0.0288 KA relative to UGCAUGU
B18	0.0226 KA relative to UGCAUGU
B19	0.0236 KA relative to UGCAUGU
B20	0.0236 KA relative to UGCAUGU
B21	0.035 KA relative to UGCAUGU
B22	0.0418 KA relative to UGCAUGU
B23	0.00621 KA relative to UGCAUGU
B24	0.00718 KA relative to UGCAUGU
B25	0.00998 KA relative to UGCAUGU
B26	0.0188 KA relative to UGCAUGU
B27	0.00102 KA relative to UGCAUGU
B28	0.0134 KA relative to UGCAUGU
B29	0.00131 KA relative to UGCAUGU
B30	0.0012 KA relative to UGCAUGU
B31	0.00279 KA relative to UGCAUGU
